# Measurements published in PubChem BioAssay AID1159580 (chemical genetic matrix, 2015).
# The whole screen tested about 5,500 compounds, of which about 2,000 (36%) were called active. Another 18% or so got no clear call; they are omitted. The list shows a part of the results. Unmarked numbers belong to inactive results. Rule as the data show it: active = normalized growth mostly below about 0.91 (no sharp cut-off); inconclusive = no clear call, values can overlap the other calls; inactive = mostly above about 0.92.
# Experiment: chemical genetic growth profiling, strain panel (AID 1159580);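 also: tested at 20 µM; growth read once vehicle control cultures reached saturation at 30 °C; 1 = growth at the plate median or of vehicle wells; lower values mean less growth of the strain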
# Details: growth OD
compound,measurement,setting,value
COc1ccc2c(c1)OC[C@@H](Cc1ccc(OC)c(OC)c1)[C@@H]2O,normalized growth,"S. cerevisiae deletion strains, locus YJR075W, strain HOC1, stronger effect = lower value",0.951
same,normalized growth,"S. cerevisiae deletion strains, locus YKL009W, strain mrt4, stronger effect = lower value",0.985
same,normalized growth,"S. cerevisiae deletion strains, locus YKL068W, stronger effect = lower value",0.988
same,normalized growth,"S. cerevisiae deletion strains, locus YKL085W, strain MDH1 (second series), stronger effect = lower value",0.956
same,normalized growth,"S. cerevisiae deletion strains, locus YKL085W, strain MDH1, stronger effect = lower value",0.956
same,normalized growth,"S. cerevisiae deletion strains, locus YKL160W, strain elf1, stronger effect = lower value",1
same,normalized growth,"S. cerevisiae deletion strains, locus YKL190W, strain CNB1, stronger effect = lower value",1
same,normalized growth,"S. cerevisiae deletion strains, locus YKR001C, strain vps1, stronger effect = lower value",0.892 (active)
same,normalized growth,"S. cerevisiae deletion strains, locus YKR026C, strain gcn3, stronger effect = lower value",0.992
same,normalized growth,"S. cerevisiae deletion strains, locus YKR091W, strain srl3, stronger effect = lower value",0.988
same,normalized growth,"S. cerevisiae deletion strains, locus YLL001W, strain dnm1, stronger effect = lower value",0.99
same,normalized growth,"S. cerevisiae deletion strains, locus YLL026W, stronger effect = lower value",0.995
same,normalized growth,"S. cerevisiae deletion strains, locus YLL041C, strain sdh2, stronger effect = lower value",0.989
same,normalized growth,"S. cerevisiae deletion strains, locus YLR027C, strain aat2, stronger effect = lower value",0.989
same,normalized growth,"S. cerevisiae deletion strains, locus YLR039C, strain RIC1, stronger effect = lower value",0.749
same,normalized growth,"S. cerevisiae deletion strains, locus YLR058C, strain SHM2, stronger effect = lower value",0.997
same,normalized growth,"S. cerevisiae deletion strains, locus YLR102C, strain apc9, stronger effect = lower value",0.987
same,normalized growth,"S. cerevisiae deletion strains, locus YLR113W, strain HOG1, stronger effect = lower value",0.875
same,normalized growth,"S. cerevisiae deletion strains, locus YLR221C, strain rsa3, stronger effect = lower value",1.01
same,normalized growth,"S. cerevisiae deletion strains, locus YLR258W, strain gsy2, stronger effect = lower value",0.979
same,normalized growth,"S. cerevisiae deletion strains, locus YLR262C, strain YPT6 (second series), stronger effect = lower value",0.831 (active)
same,normalized growth,"S. cerevisiae deletion strains, locus YLR262C, strain YPT6, stronger effect = lower value",0.805
same,normalized growth,"S. cerevisiae deletion strains, locus YLR268W, strain sec22, stronger effect = lower value",0.999
same,normalized growth,"S. cerevisiae deletion strains, locus YLR320W, strain mms22, stronger effect = lower value",0.971
same,normalized growth,"S. cerevisiae deletion strains, locus YLR330W, strain CHS5, stronger effect = lower value",0.993
same,normalized growth,"S. cerevisiae deletion strains, locus YLR342W, strain FKS1 (second series), stronger effect = lower value",0.958
same,normalized growth,"S. cerevisiae deletion strains, locus YLR342W, strain FKS1, stronger effect = lower value",0.973
same,normalized growth,"S. cerevisiae deletion strains, locus YLR357W, strain rsc2, stronger effect = lower value",0.998
same,normalized growth,"S. cerevisiae deletion strains, locus YLR370C, strain arc18, stronger effect = lower value",1
same,normalized growth,"S. cerevisiae deletion strains, locus YLR371W, strain rom2, stronger effect = lower value",0.985
same,normalized growth,"S. cerevisiae deletion strains, locus YLR384C, strain iki3, stronger effect = lower value",0.982
same,normalized growth,"S. cerevisiae deletion strains, locus YLR418C, strain cdc73, stronger effect = lower value",1.01
same,normalized growth,"S. cerevisiae deletion strains, locus YML016C, strain PPZ1, stronger effect = lower value",1
same,normalized growth,"S. cerevisiae deletion strains, locus YML032C, strain rad52, stronger effect = lower value",0.981
same,normalized growth,"S. cerevisiae deletion strains, locus YML120C, strain ndi1, stronger effect = lower value",0.986
same,normalized growth,"S. cerevisiae deletion strains, locus YML124C, strain tub3, stronger effect = lower value",0.988
same,normalized growth,"S. cerevisiae deletion strains, locus YMR058W, strain fet3, stronger effect = lower value",1.01
same,normalized growth,"S. cerevisiae deletion strains, locus YMR078C, strain ctf18, stronger effect = lower value",0.986
same,normalized growth,"S. cerevisiae deletion strains, locus YMR125W, strain sto1, stronger effect = lower value",1.01
same,normalized growth,"S. cerevisiae deletion strains, locus YMR129W, stronger effect = lower value",0.985
same,normalized growth,"S. cerevisiae deletion strains, locus YMR205C, strain PFK2, stronger effect = lower value",0.955
same,normalized growth,"S. cerevisiae deletion strains, locus YMR223W, strain ubp8, stronger effect = lower value",0.987
same,normalized growth,"S. cerevisiae deletion strains, locus YMR231W, strain pep5, stronger effect = lower value",0.987
same,normalized growth,"S. cerevisiae deletion strains, locus YMR263W, strain SAP30, stronger effect = lower value",1.01
same,normalized growth,"S. cerevisiae deletion strains, locus YMR307W, strain GAS1, stronger effect = lower value",0.945
same,normalized growth,"S. cerevisiae deletion strains, locus YNL067W, strain RPL9B, stronger effect = lower value",1.01
same,normalized growth,"S. cerevisiae deletion strains, locus YNL071W, strain lat1, stronger effect = lower value",0.994
same,normalized growth,"S. cerevisiae deletion strains, locus YNL128W, strain TEP1, stronger effect = lower value",1.01
same,normalized growth,"S. cerevisiae deletion strains, locus YNL153C, strain GIM3, stronger effect = lower value",1.01
same,normalized growth,"S. cerevisiae deletion strains, locus YNL183C, strain NPR1, stronger effect = lower value",0.933
same,normalized growth,"S. cerevisiae deletion strains, locus YNL209W, strain ssb2, stronger effect = lower value",1.01
same,normalized growth,"S. cerevisiae deletion strains, locus YNL233W, strain BNI4, stronger effect = lower value",0.978
same,normalized growth,"S. cerevisiae deletion strains, locus YNL248C, strain rpa49, stronger effect = lower value",1.01
same,normalized growth,"S. cerevisiae deletion strains, locus YNL250W, strain rad50, stronger effect = lower value",1
same,normalized growth,"S. cerevisiae deletion strains, locus YNL271C, strain bni1, stronger effect = lower value",0.992
same,normalized growth,"S. cerevisiae deletion strains, locus YNL298W, strain CLA4, stronger effect = lower value",0.992
same,normalized growth,"S. cerevisiae deletion strains, locus YNL307C, strain MCK1, stronger effect = lower value",0.953
same,normalized growth,"S. cerevisiae deletion strains, locus YNL322C, strain KRE1 (second series), stronger effect = lower value",0.967
same,normalized growth,"S. cerevisiae deletion strains, locus YNL322C, strain KRE1, stronger effect = lower value",0.999
same,normalized growth,"S. cerevisiae deletion strains, locus YNR049C, strain mso1, stronger effect = lower value",0.99
same,normalized growth,"S. cerevisiae deletion strains, locus YNR052C, strain pop2, stronger effect = lower value",0.977
same,normalized growth,"S. cerevisiae deletion strains, locus YOL006C, strain TOP1, stronger effect = lower value",0.993
same,normalized growth,"S. cerevisiae deletion strains, locus YOL147C, strain pex11, stronger effect = lower value",0.985
same,normalized growth,"S. cerevisiae deletion strains, locus YOR001W, strain rrp6, stronger effect = lower value",1.01
same,normalized growth,"S. cerevisiae deletion strains, locus YOR061W, strain CKA2, stronger effect = lower value",1
same,normalized growth,"S. cerevisiae deletion strains, locus YOR069W, strain VPS5, stronger effect = lower value",0.992
same,normalized growth,"S. cerevisiae deletion strains, locus YOR070C, strain gyp1, stronger effect = lower value",0.998
same,normalized growth,"S. cerevisiae deletion strains, locus YOR080W, strain dia2, stronger effect = lower value",0.974
same,normalized growth,"S. cerevisiae deletion strains, locus YOR083W, strain WHI5, stronger effect = lower value",0.987
same,normalized growth,"S. cerevisiae deletion strains, locus YOR106W, strain vam3, stronger effect = lower value",1.02
same,normalized growth,"S. cerevisiae deletion strains, locus YOR136W, strain idh2, stronger effect = lower value",0.991
same,normalized growth,"S. cerevisiae deletion strains, locus YOR144C, strain elg1, stronger effect = lower value",0.987
same,normalized growth,"S. cerevisiae deletion strains, locus YOR184W, strain ser1, stronger effect = lower value",0.952
same,normalized growth,"S. cerevisiae deletion strains, locus YOR231W, strain MKK1, stronger effect = lower value",0.976
same,normalized growth,"S. cerevisiae deletion strains, locus YOR265W, strain rbl2, stronger effect = lower value",1.01
same,normalized growth,"S. cerevisiae deletion strains, locus YOR270C, strain vph1, stronger effect = lower value",1.01
same,normalized growth,"S. cerevisiae deletion strains, locus YOR290C, strain snf2, stronger effect = lower value",1
same,normalized growth,"S. cerevisiae deletion strains, locus YOR316C, strain cot1, stronger effect = lower value",0.99
same,normalized growth,"S. cerevisiae deletion strains, locus YPL051W, strain arl3, stronger effect = lower value",0.982
same,normalized growth,"S. cerevisiae deletion strains, locus YPL055C, strain LGE1, stronger effect = lower value",0.996
same,normalized growth,"S. cerevisiae deletion strains, locus YPL078C, strain atp4, stronger effect = lower value",1.01
same,normalized growth,"S. cerevisiae deletion strains, locus YPL106C, strain sse1, stronger effect = lower value",0.99
same,normalized growth,"S. cerevisiae deletion strains, locus YPL240C, strain hsp82, stronger effect = lower value",0.995
same,normalized growth,"S. cerevisiae deletion strains, locus YPL241C, strain CIN2, stronger effect = lower value",0.998
same,normalized growth,"S. cerevisiae deletion strains, locus YPL256C, strain CLN2, stronger effect = lower value",0.983
same,normalized growth,"S. cerevisiae deletion strains, locus YPR119W, strain clb2, stronger effect = lower value",0.983
same,normalized growth,"S. cerevisiae deletion strains, locus YPR141C, strain kar3, stronger effect = lower value",0.995
same,normalized growth,"S. cerevisiae deletion strains, locus YPR163C, strain tif3, stronger effect = lower value",0.995
same,normalized growth,"S. cerevisiae deletion strains, locus YPR167C, strain met16, stronger effect = lower value",0.985
same,normalized growth,"S. cerevisiae deletion strains, strain wtn01, stronger effect = lower value",0.982
same,normalized growth,"S. cerevisiae strains, strain wild type, stronger effect = lower value",1.01
